About 83,000 compounds went through this panel and 20% of them were active in at least one assay; those are over-represented in the sample as a whole.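 96-well plates, one dose, 48 hours. Percent growth reported; active if below 10.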 Unmarked numbers belong to inactive results. The source made the active and inactive calls.
Experiments:
Assay in all cases: NCI-60 one-dose screen, 48 h (100 = growth as untreated, 0 = no growth, -100 = all killed)
Settings in all cases: 10 µM unless noted
SR leukemia = system: SR leukemia
RPMI-8226 leukemia = system: RPMI-8226 leukemia
OVCAR-8 ovarian = system: OVCAR-8 ovarian
OVCAR-5 ovarian = system: OVCAR-5 ovarian
OVCAR-4 ovarian = system: OVCAR-4 ovarian
SK-OV-3 ovarian = system: SK-OV-3 ovarian
IGROV1 ovarian = system: IGROV1 ovarian
OVCAR-3 ovarian = system: OVCAR-3 ovarian
HS 578T breast = system: HS 578T breast
NCI/ADR-RES ovarian = system: NCI/ADR-RES ovarian

Q: What does the source list for COc1cc2cc(C(=O)N3C[C@@H](CCl)c4c3cc(OC(=O)N(CCC(=O)N3CCN(C)CC3)C3CCCCC3)c3ccccc43)[nH]c2c(OC)c1OC?
A: growth (SR leukemia): -38.8% (active); growth (RPMI-8226 leukemia): -30.3% (active); growth (OVCAR-8 ovarian): -48.3% (active); growth (OVCAR-5 ovarian): -59.1% (active); growth (OVCAR-4 ovarian): -83.5% (active); growth (SK-OV-3 ovarian): -57.7% (active); growth (IGROV1 ovarian): -59.2% (active); growth (OVCAR-3 ovarian): -65.3% (active); growth (HS 578T breast): -34% (active); growth (NCI/ADR-RES ovarian): -62.1% (active)

Q: Which results are given for O=CNc1cccc(-n2cnc3cc(-c4ccc(O)cc4)ccc32)c1?
A: growth (SR leukemia): 33.8%; growth (RPMI-8226 leukemia): 24.3%; growth (OVCAR-8 ovarian): 31.6%; growth (OVCAR-5 ovarian): 68.7%; growth (OVCAR-4 ovarian): 65.4%; growth (SK-OV-3 ovarian): 28.4%; growth (IGROV1 ovarian): 44.3%; growth (OVCAR-3 ovarian): 26.8%; growth (HS 578T breast): 24.4%; growth (NCI/ADR-RES ovarian): 12.1%

Q: What does the source list for O=C(Nc1ccc(Cl)c(C(F)(F)F)c1)N1CCN(c2cc(-c3cn(-c4ccccc4)nc3-c3cccc(O)c3)ccn2)CC1?
A: growth (SR leukemia): 10.8%; growth (RPMI-8226 leukemia): -13.7% (active); growth (OVCAR-8 ovarian): 8.11% (active); growth (OVCAR-5 ovarian): -35.1% (active); growth (OVCAR-4 ovarian): 13.5%; growth (SK-OV-3 ovarian): 24.3%; growth (IGROV1 ovarian): 10.8%; growth (OVCAR-3 ovarian): 13.5%; growth (HS 578T breast): 7.22% (active); growth (NCI/ADR-RES ovarian): -23.9% (active)

Q: What does the source list for Cc1ccc(C2CC(c3ccc(NC(=S)Nc4ccccc4)cc3)=NN2c2ccc(S(N)(=O)=O)cc2)cc1 (stereo not given)?
A: growth (SR leukemia): 17.8%; growth (RPMI-8226 leukemia): 7.06% (active); growth (OVCAR-8 ovarian): 26%; growth (OVCAR-5 ovarian): 16.2%; growth (OVCAR-4 ovarian): 27.1%; growth (SK-OV-3 ovarian): 41.5%; growth (IGROV1 ovarian): 19.2%; growth (OVCAR-3 ovarian): 2.37% (active); growth (HS 578T breast): 31.7%; growth (NCI/ADR-RES ovarian): 7.5% (active)

Q: How did the growth (SR leukemia) turn out when COc1cc(/C=C/C(=O)c2cnn(-c3cc(=O)[nH]c4ccc(C)cc34)c2C)cc(OC)c1OC was run?
A: The growth was -8.63% (active).

Q: What about the growth (RPMI-8226 leukemia) of the same molecule?
A: Its growth is -40.2% (active).

Q: What about the growth (OVCAR-8 ovarian) of the same molecule?
A: The growth was 11.5%.

Q: What about the growth (OVCAR-5 ovarian) of the same molecule?
A: Its growth is -37.3% (active).

Q: What about the growth (OVCAR-4 ovarian) of the same molecule?
A: Its growth is 39.3%.

Q: What about the growth (SK-OV-3 ovarian) of the same molecule?
A: The growth was 24.7%.

Q: And the growth (IGROV1 ovarian)?
A: The growth was -1.52% (active).

Q: And the growth (OVCAR-3 ovarian)?
A: Its growth is -50.1% (active).

Q: And the growth (HS 578T breast)?
A: The growth was 52.5%.

Q: And the growth (NCI/ADR-RES ovarian)?
A: Its growth is -11.1% (active).

Q: How did the growth (SR leukemia) turn out when C=CCSc1nnc(-c2ccc(-c3nc4ccccc4[nH]3)cc2)o1 was run?
A: Its growth is 81%.

Q: And the growth (RPMI-8226 leukemia)?
A: Its growth is 34.9%.

Q: What about the growth (OVCAR-8 ovarian) of the same molecule?
A: The growth was 55.9%.

Q: And the growth (OVCAR-5 ovarian)?
A: Its growth is 105%.

Q: And the growth (OVCAR-4 ovarian)?
A: Its growth is 46.1%.

Q: What about the growth (SK-OV-3 ovarian) of the same molecule?
A: The growth was 96.1%.

Q: And the growth (IGROV1 ovarian)?
A: The growth was 101%.

Q: What about the growth (OVCAR-3 ovarian) of the same molecule?
A: The growth was 91.5%.

Q: What about the growth (HS 578T breast) of the same molecule?
A: Its growth is 79%.

Q: What about the growth (NCI/ADR-RES ovarian) of the same molecule?
A: Its growth is 61.1%.

Q: Which results are given for C/C(=N\Nc1ccc(S(N)(=O)=O)cc1)c1cnn(-c2cc(=O)[nH]c3ccc(Br)cc23)c1C?
A: growth (SR leukemia): 4.11% (active); growth (RPMI-8226 leukemia): 74.3%; growth (OVCAR-8 ovarian): 80.5%; growth (OVCAR-5 ovarian): 81.4%; growth (OVCAR-4 ovarian): 67.7%; growth (SK-OV-3 ovarian): 69.2%; growth (IGROV1 ovarian): 56.9%; growth (OVCAR-3 ovarian): 56.2%; growth (HS 578T breast): 28.4%; growth (NCI/ADR-RES ovarian): 90.1%

Q: COc1ccc(NC(=O)Cn2c(/C=C/c3cccc(Br)c3)nc3ccccc3c2=O)cc1 was tested. Which growth (SR leukemia) did it give?
A: The growth was 78.3%.

Q: What about the growth (RPMI-8226 leukemia) of the same molecule?
A: Its growth is 42.5%.

Q: And the growth (OVCAR-8 ovarian)?
A: Its growth is 14.4%.

Q: And the growth (OVCAR-5 ovarian)?
A: Its growth is 47.6%.

Q: And the growth (OVCAR-4 ovarian)?
A: The growth was -45.7% (active).

Q: And the growth (SK-OV-3 ovarian)?
A: The growth was 36.4%.

Q: And the growth (IGROV1 ovarian)?
A: Its growth is 49.8%.

Q: What about the growth (OVCAR-3 ovarian) of the same molecule?
A: Its growth is 36.3%.

Q: What about the growth (HS 578T breast) of the same molecule?
A: Its growth is -0.494% (active).

Q: What about the growth (NCI/ADR-RES ovarian) of the same molecule?
A: The growth was 31.2%.

Q: How did the growth (SR leukemia) turn out when COc1ccc2[nH]c(O)c(N=Nc3nc(-c4ccc(Br)cc4)cs3)c2c1 was run?
A: Its growth is 19.3%.

Q: What about the growth (RPMI-8226 leukemia) of the same molecule?
A: The growth was 16.3%.

Q: What about the growth (OVCAR-8 ovarian) of the same molecule?
A: The growth was -23.7% (active).

Q: And the growth (OVCAR-5 ovarian)?
A: The growth was 31.4%.

Q: What about the growth (OVCAR-4 ovarian) of the same molecule?
A: The growth was -69.6% (active).

Q: What about the growth (SK-OV-3 ovarian) of the same molecule?
A: Its growth is -35.3% (active).

Q: And the growth (IGROV1 ovarian)?
A: The growth was 30.6%.

Q: And the growth (OVCAR-3 ovarian)?
A: Its growth is -71.3% (active).

Q: And the growth (HS 578T breast)?
A: The growth was 29.3%.

Q: And the growth (NCI/ADR-RES ovarian)?
A: Its growth is -24.6% (active).

Q: With CC(C)C[C@H](NC(=O)[C@@H]1CCCCCCCCCCC(=O)N[C@@H](CC(=O)N2CCC[C@@H]2C2CCCC2)C(=O)N1)B(O)O as the molecule, how does the growth (SR leukemia) read?
A: The growth was -14.3% (active).

Q: What about the growth (RPMI-8226 leukemia) of the same molecule?
A: The growth was 22%.

Q: What about the growth (OVCAR-8 ovarian) of the same molecule?
A: Its growth is -17.4% (active).

Q: What about the growth (OVCAR-5 ovarian) of the same molecule?
A: Its growth is -36.8% (active).

Q: And the growth (OVCAR-4 ovarian)?
A: Its growth is -13% (active).

Q: And the growth (SK-OV-3 ovarian)?
A: The growth was -7.33% (active).

Q: What about the growth (IGROV1 ovarian) of the same molecule?
A: Its growth is -58.2% (active).

Q: What about the growth (OVCAR-3 ovarian) of the same molecule?
A: The growth was -46.5% (active).

Q: And the growth (HS 578T breast)?
A: Its growth is 3.6% (active).

Q: And the growth (NCI/ADR-RES ovarian)?
A: The growth was 1.84% (active).

Q: What does the source list for FC(F)(F)CN1CCN(CCn2c(C(F)(F)F)cc3c(Cl)ncnc32)CC1?
A: growth (SR leukemia): -54.6% (active); growth (RPMI-8226 leukemia): -6.12% (active); growth (OVCAR-8 ovarian): 8.76% (active); growth (OVCAR-5 ovarian): 103%; growth (OVCAR-4 ovarian): 21.5%; growth (SK-OV-3 ovarian): 71.4%; growth (IGROV1 ovarian): -80.5% (active); growth (OVCAR-3 ovarian): -47.4% (active); growth (HS 578T breast): 47.4%; growth (NCI/ADR-RES ovarian): 75.1%

Q: How did the growth (SR leukemia) turn out when FC(F)(F)c1cc2c(Cl)ncnc2n1CCN1CCOCC1 was run?
A: The growth was -50.8% (active).

Q: What about the growth (RPMI-8226 leukemia) of the same molecule?
A: The growth was 103%.

Q: And the growth (OVCAR-8 ovarian)?
A: The growth was 64.7%.

Q: And the growth (OVCAR-5 ovarian)?
A: The growth was 98.4%.

Q: And the growth (OVCAR-4 ovarian)?
A: The growth was 19.7%.

Q: And the growth (SK-OV-3 ovarian)?
A: Its growth is 101%.

Q: And the growth (IGROV1 ovarian)?
A: The growth was -58.3% (active).

Q: What about the growth (OVCAR-3 ovarian) of the same molecule?
A: Its growth is 38.5%.

Q: What about the growth (HS 578T breast) of the same molecule?
A: The growth was 95.8%.

Q: And the growth (NCI/ADR-RES ovarian)?
A: Its growth is 81.4%.

Q: What does the source list for CCCCCCCCc1ccc(C(=O)Nc2cccc(O)c2)cc1?
A: growth (SR leukemia): 29.8%; growth (RPMI-8226 leukemia): 35%; growth (OVCAR-8 ovarian): 83%; growth (OVCAR-5 ovarian): 100%; growth (OVCAR-4 ovarian): 78.8%; growth (SK-OV-3 ovarian): 109%; growth (IGROV1 ovarian): 85.6%; growth (OVCAR-3 ovarian): 91.2%; growth (HS 578T breast): 81.4%; growth (NCI/ADR-RES ovarian): 59%

— PubChem BioAssay (NCI)
